Laboratory results: PubChem BioAssay (Tox21)
Results filed as inconclusive are left out. A call without a number means that no potency is given here. More than one record can exist for a structure, and the calls need not agree. Activity calls are given as the source filed them. Calls come from the whole dose curve.

Each compound was assayed against Retinoic acid receptor RXR-alpha (Homo sapiens) (UniProt P19793) (assay: qHTS assay to identify small molecule agonists of the RXR signaling pathway (AID 1159527; note: nearly all actives have a fitted effect of over 35% in size)). Conditions: HEK293T RXRa-UAS-bla, beta-lactamase ratio, 16 h; series mostly up to 76.8 µM.
Method in brief: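 GeneBLAzer RXR-alpha-UAS-bla HEK 293T cells in medium with 2% charcoal-stripped FBS, pre-incubated 5 hr at 37 C, then exposed to compounds 16 hr. Beta-lactamase reporter read by FRET substrate, 2 hr room temperature, 460/530 nm emission.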
Potency is the fitted concentration of half-maximal effect.

Sequence of Retinoic acid receptor RXR-alpha (Homo sapiens) (P19793 whole entry, looked up): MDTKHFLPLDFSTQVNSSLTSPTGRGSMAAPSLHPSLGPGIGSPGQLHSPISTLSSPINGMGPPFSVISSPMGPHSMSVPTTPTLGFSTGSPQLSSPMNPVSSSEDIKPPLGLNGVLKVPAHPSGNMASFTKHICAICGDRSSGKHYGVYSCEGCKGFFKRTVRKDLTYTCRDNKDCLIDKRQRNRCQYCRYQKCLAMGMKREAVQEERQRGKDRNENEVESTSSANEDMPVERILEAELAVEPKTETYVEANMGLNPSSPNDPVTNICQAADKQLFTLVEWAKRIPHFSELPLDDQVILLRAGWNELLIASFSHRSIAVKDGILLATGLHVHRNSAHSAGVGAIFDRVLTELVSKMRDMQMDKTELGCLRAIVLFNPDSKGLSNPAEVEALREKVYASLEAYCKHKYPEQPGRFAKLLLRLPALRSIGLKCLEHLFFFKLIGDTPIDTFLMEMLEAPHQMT

Q: With `CC(C)(C)NCC(O)c1ccc(O)c(CO)c1` (stereo not drawn) as the compound, how does the Potency read?
A: inactive

Q: `C[C@]12C[C@H](O)[C@H]3[C@@H](CCC4=CC(=O)CC[C@@]43C)[C@@H]1CC[C@@H]2C(=O)CO` was tested. Which Potency did it give?
A: inactive

Q: `NC(=O)NO` was tested. Which Potency did it give?
A: inactive

Q: For `C=C(C)C(N)=O`, which Potency is on record?
A: inactive

Q: With `Cc1cccc(C)c1O` as the compound, how does the Potency read?
A: inactive

Q: With `C=CCOC(=O)CC(C)C` as the compound, how does the Potency read?
A: inactive

Q: With `O=C(O)CN(CC(=O)O)CC(=O)O` as the compound, how does the Potency read?
A: inactive

Q: Which Potency does the source give for `CC(C)CC(C)CC(O)CC(C)C` (stereo not drawn) here?
A: inactive

Q: `CCCCNC(=O)NS(=O)(=O)c1ccc(N)cc1` was tested. Which Potency did it give?
A: inactive

Q: With `CCCCCCCCOc1ccc(C(=O)c2ccccc2)c(O)c1` as the compound, how does the Potency read?
A: inactive

Q: Which Potency does the source give for `N[C@@H](Cc1c[nH]c2ccccc12)C(=O)O` here?
A: inactive

Q: Which Potency does the source give for `C[C@]12CC[C@@H]3c4ccc(O)cc4C[C@@H](CCCCCCCCCS(=O)CCCC(F)(F)C(F)(F)F)[C@H]3[C@@H]1CC[C@@H]2O` (stereo partly drawn) here?
A: inactive

Q: With `O=c1cc[nH]c(=O)[nH]1` as the compound, how does the Potency read?
A: inactive

Q: `N[C@@H](Cc1c[nH]c2ccc(O)cc12)C(=O)O` was tested. Which Potency did it give?
A: inactive

Q: How did the Potency turn out when `CC(=O)c1ccc(S(=O)(=O)NC(=O)NC2CCCCC2)cc1` was run?
A: inactive

Q: How did the Potency turn out when `CCCCCCCC(=O)OCC(O)CO` (stereo not drawn) was run?
A: inactive

Q: For `OCCCc1ccccc1`, which Potency is on record?
A: inactive

Q: How did the Potency turn out when `CN/C(=C\[N+](=O)[O-])NCCSCc1ccc(CN(C)C)o1` was run?
A: inactive

Q: For `CC1(C)O[C@@H]2[C@@H](CO[C@@]3(COS(N)(=O)=O)OC(C)(C)O[C@@H]23)O1`, which Potency is on record?
A: 17.4 µM (active) and inactive

Q: For `NC(=O)OCC(COC(N)=O)c1ccccc1`, which Potency is on record?
A: inactive

Q: For `C=C(C)OC(C)=O`, which Potency is on record?
A: inactive

Q: For `O=C1CCCCCN1`, which Potency is on record?
A: inactive

Q: `NC(=O)N1c2ccccc2C=Cc2ccccc21` was tested. Which Potency did it give?
A: inactive
